In ChEMBL document CHEMBL1961873, “Compounds: GSK PKIS; Assays: Nanosyn kinase panel” (2012):

Molecular target: Receptor tyrosine-protein kinase erbB-4 (Homo sapiens) (UniProt Q15303)
Details: at 0.1 µM
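Further: values are averaged percent inhibition of ERBB4 kinase activity.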

Chain of Receptor tyrosine-protein kinase erbB-4 (Homo sapiens) (Q15303 whole entry): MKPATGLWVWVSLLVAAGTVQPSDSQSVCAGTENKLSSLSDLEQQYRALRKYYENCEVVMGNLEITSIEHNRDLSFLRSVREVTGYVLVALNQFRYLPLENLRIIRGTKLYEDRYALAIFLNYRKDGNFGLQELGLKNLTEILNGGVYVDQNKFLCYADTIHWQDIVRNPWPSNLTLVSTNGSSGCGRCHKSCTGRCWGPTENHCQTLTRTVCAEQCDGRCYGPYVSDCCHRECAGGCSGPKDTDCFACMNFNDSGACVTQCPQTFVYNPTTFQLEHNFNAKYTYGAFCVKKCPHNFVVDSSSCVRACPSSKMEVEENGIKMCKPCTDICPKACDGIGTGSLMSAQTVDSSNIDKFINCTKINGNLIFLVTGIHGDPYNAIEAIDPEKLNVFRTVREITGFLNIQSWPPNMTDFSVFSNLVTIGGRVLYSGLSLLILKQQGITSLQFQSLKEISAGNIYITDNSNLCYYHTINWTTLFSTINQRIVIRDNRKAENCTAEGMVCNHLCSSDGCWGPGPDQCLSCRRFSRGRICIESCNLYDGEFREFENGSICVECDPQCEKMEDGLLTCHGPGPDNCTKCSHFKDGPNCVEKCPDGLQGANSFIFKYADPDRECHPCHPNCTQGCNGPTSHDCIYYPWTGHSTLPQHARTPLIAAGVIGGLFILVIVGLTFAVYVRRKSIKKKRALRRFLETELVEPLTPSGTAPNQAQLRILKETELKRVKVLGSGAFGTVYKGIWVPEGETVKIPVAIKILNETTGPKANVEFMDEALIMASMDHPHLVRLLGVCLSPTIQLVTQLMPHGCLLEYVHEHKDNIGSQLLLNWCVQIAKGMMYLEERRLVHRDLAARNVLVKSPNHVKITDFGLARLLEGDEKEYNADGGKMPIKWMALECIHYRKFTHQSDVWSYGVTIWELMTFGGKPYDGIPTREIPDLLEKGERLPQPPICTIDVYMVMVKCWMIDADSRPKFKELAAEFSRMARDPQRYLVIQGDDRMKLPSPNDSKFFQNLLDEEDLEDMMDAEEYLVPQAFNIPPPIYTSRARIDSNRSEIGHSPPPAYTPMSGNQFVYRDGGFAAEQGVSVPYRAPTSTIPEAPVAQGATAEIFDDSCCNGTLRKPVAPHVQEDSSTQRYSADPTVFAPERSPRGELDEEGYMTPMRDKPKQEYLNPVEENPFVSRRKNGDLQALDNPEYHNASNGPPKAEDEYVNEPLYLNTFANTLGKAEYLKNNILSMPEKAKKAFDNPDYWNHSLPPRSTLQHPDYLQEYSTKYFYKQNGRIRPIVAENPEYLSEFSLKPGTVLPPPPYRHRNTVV

SMILES	inhibition
CCn1c(-c2nonc2N)nc2ccc(F)cc21	20.6%
[O-][S+]1CCN(Cc2ccc(-c3ccc4ncnc(Nc5ccc(OCc6ccccc6)c(Cl)c5)c4c3)o2)CC1	69.6%
N#Cc1cccc(Nc2nccc(-c3cnn4ncccc34)n2)c1	8.57%
CS(=O)(=O)CCNCc1nc(-c2ccc3ncnc(Nc4ccc(OCc5cccc(C(F)(F)F)c5)cc4)c3c2)cs1	6.42%
COC(=O)c1ccc2c(c1)C(=Cc1cc(Br)c(O)c(Br)c1)C(=O)N2	3.22%
NS(=O)(=O)c1cccc(-c2cc3ccncc3cc2OCc2ccccc2)c1	8.81%
COc1ccc(-c2nn3ncccc3c2-c2ccnc(Nc3cccc(C(F)(F)F)c3)n2)cc1	25.8%
Cc1cc(O)cc(C)c1/C=C/c1cncc(C(=O)N(C)C)c1	9.24%
COc1cc(/C=N/Nc2ncnc3c2cnn3C(C)C)ccc1O	3.96%
CCOc1nccc2c1nc(-c1nonc1N)n2CC	6.98%
Oc1cccc(-c2nc(-c3ccccc3)[nH]c2-c2ccncc2)c1	12.6%
Nc1nccc(C#Cc2cncnc2Nc2ccc(OCc3cccc(F)c3)c(Cl)c2)n1	14.2%
Cc1ccc2c(-c3ccnc(Nc4ccc5c(c4)OCCO5)n3)c(-c3ccc(C(F)(F)F)cc3)nn2n1	3.46%
CS(=O)(=O)Nc1cccc(-c2ccc3c(NC(=O)C4CC4)n[nH]c3c2)c1	6.04%
Cc1cc(-c2ccccn2)cc(C)c1/C=C/c1cncc(-c2nn[nH]n2)c1	8.8%
CN(C)CCCn1c(-c2nonc2N)nc2cnccc21	17.3%
Cc1cc(Cl)cc2c1NC(=O)C2=NNc1ccc(S(N)(=O)=O)cc1	6.08%

SMILES	inhibition
CN(c1ccc(NC(=O)Nc2ccc(OC(F)(F)F)cc2)cc1)c1ccnc(Nc2cccc(S(N)(=O)=O)c2)n1	7.13%
COc1cc2ncn(-c3cc(OCc4ccccc4S(C)(=O)=O)c(C#N)s3)c2cc1OC	8.79%
Cc1ccc(O)cc1Nc1ccnc2ccc(S(C)(=O)=O)cc12	20.2%
CN1CCN(C(=O)c2ccc(NC(=O)Nc3ccc(N(C)c4ccnc(Nc5ccc(CS(C)(=O)=O)cc5)n4)cc3)cc2)CC1	7.39%
COC(=O)Nc1nc2cc(Oc3ccc(NC(=O)Nc4cccc(Br)c4)cc3)ccc2[nH]1	7.14%
NS(=O)(=O)c1ccc(N/N=C2\C(=O)Nc3ccc(Cl)cc32)cc1	4.78%
Cc1nc(-c2ccccc2)n2nc(NCCCN3CCOCC3)ncc12	5.53%
COc1cc(Nc2nccc(-c3cnn4ncccc34)n2)cc(OC)c1	5.96%
NS(=O)(=O)c1cccc(Nc2cc(-c3ccc(F)cc3)n[nH]2)c1	5.56%
COc1ccc2ncnc(Nc3ccc(OCc4ccccc4)cc3)c2c1	56.2%
Cc1ccc2c(c1)/C(=N/Nc1ccc(S(N)(=O)=O)cc1)C(=O)N2	6.45%
NS(=O)(=O)c1ccc(NC=C2C(=O)Nc3ccc4ncsc4c32)cc1	17.8%
CCS(=O)(=O)c1ccc(OC)c(Nc2ncc(-c3cccc(OC)c3)o2)c1	10.5%
c1ccc(Cc2nc3ccc(Nc4ncnc5ccccc45)cc3[nH]2)cc1	98.2%
NC(=O)c1cccc(Nc2nccc(Nc3cccc(F)c3)n2)c1	5.37%
CCCN1CCCC(c2ccc(Nc3nc(Nc4cc(F)ccc4C(N)=O)c4cc[nH]c4n3)c(OC)c2)C1 (stereo not drawn)	36.3%
